This is a sample that favours compounds with a hit; in the whole collection about 3.1% have one here.
Tau FP inhib: blocks human tau fibril formation measured by polarization; P10636; Potency, µM (highest dose often 57.7 µM), for inactives: at the highest dose activity, negative = inhibition, most hits filed as inhibitors; 280,000 tested, 0.39% active; K18 P301L tau heparin fibrillization, Alexa594 FP, 6 h; also: nearly all actives have a fitted effect of over 55% in size
Target sequence (P10636 561-689 P618L limits assumed): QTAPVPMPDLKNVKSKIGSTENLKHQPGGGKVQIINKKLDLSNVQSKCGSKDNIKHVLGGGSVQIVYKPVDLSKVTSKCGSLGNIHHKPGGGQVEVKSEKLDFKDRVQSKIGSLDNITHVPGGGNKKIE
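Read-out: fluorescence polarization of Alexa 594-labeled tau (0.24 uM), 555 nm excitation, 632 nm emission. Mixtures held 15 uM unlabeled K18 P301L, compound and 20 uM heparin, pH 7 acetate buffer, incubated 6 hr at 37 C.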
TexasRed fluor: counter-screen for TRb-SRC2 inhibitors: fluorescence interference. TRb/SRC2 Texas Red total fluorescence interference. Potency, µM (top dose mostly 106 µM), inactives show at the highest dose fluorescence change, negative = quenching. 280,000 tested, 0.29% active; active = well fitted curve in either direction with a large enough effect; inconclusive = small, poorly fitted or top-dose-only effect
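Flags fluorescent or light-absorbing compounds by total fluorescence, S + 2P, at 555 nm excitation and 632 nm emission. Mixture: 20 nM Texas Red SRC2 peptide, 0.6 uM human TRb LBD, 1 uM T3, 5% DMSO; compound exposure 5 h at ambient temperature.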
Tau fibril ThT: tau fibrillization inhibition (ThT binding); P10636; recombinant tau K18 P301L, heparin-induced fibrillization, ThT fluorescence; Potency, µM (titrated, usually from 57.4 µM), for inactives: at the highest dose activity, negative = inhibition, hits mostly inhibitors; 270,000 tested, 2.1% active; AID 1460; also: nearly all actives have a fitted effect of over 55% in size
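Recombinant human tau K18 fragment […] carrying P301L, 15 uM unlabeled plus 0.24 uM Alexa 594-labeled, was fibrillized with 20 uM heparin in 100 mM sodium acetate pH 7 for 6 hr at 37 C; 30 uM ThT fluorescence read after 1 hr.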
Tau fluor cs: counter-screen for tau fibril formation inhibitors. tau K18 P301L (four-repeat tau fragment) Alexa594 fluorescence, heparin fibrillization. Potency, µM (doses to about 57.7 µM), without a hit: top-dose activity change, negative = decrease. 280,000 tested, 0.93% active. AID 1463; also: nearly all actives have a fitted effect of over 55% in size
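Human K18 P301L tau (15 uM unlabeled plus 0.24 uM Alexa 594-labeled, final) in 100 mM sodium acetate pH 7 was mixed with compound and 20 uM heparin and incubated 6 hr at 37 C.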
TRb SRC2 PPI: inhibitors of human thyroid hormone receptor beta-SRC2 interaction. TRbeta-SRC2 peptide binding, fluorescence polarization; receptor liganded with 1 µM T3. Potency, µM (titrated, usually from 106 µM), without a hit: top-dose activity change, negative = inhibition, usual class: inhibitors. 280,000 tested, 0.065% active;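 also: plate controls were bound peptide for no effect and peptide without receptor for full effect; nearly all actives have a fitted effect of over 50% in size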
Target sequence (P10828 whole entry, looked up): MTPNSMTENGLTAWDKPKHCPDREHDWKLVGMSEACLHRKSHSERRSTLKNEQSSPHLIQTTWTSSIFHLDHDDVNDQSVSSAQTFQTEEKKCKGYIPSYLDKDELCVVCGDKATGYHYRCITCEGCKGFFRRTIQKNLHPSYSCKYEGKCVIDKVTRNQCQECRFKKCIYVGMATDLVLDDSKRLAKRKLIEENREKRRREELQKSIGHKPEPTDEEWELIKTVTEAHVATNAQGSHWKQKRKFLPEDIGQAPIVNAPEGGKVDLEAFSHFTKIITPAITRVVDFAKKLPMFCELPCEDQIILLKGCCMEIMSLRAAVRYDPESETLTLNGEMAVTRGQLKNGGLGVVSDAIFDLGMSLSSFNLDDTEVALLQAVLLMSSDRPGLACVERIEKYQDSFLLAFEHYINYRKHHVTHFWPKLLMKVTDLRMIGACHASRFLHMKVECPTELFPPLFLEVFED
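Assay buffer: 20 mM Tris-HCl, 100 mM NaCl, 10% glycerol, 1 mM EDTA, 0.01% NP-40, 1 mM DTT, 1 uM T3, 5% DMSO; TRb LBD 0.6 uM, Texas Red SRC2 20 nM; FP after 5 hr.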
* = called active by the depositor; u = inconclusive; x = not tested or not shown; ! = repeats disagree; [ ] = another dose, or the depositor's remark. Unless noted, calls follow the shape of the dose curve; as a rule, active = well fitted curve in the direction sought with a large enough effect; inconclusive = small, poorly fitted or top-dose-only effect, or another doubt; inactive = no such curve, though single readings can be large; an effect the other way counts as inactive or inconclusive. Unless noted, % is scaled to controls: 0 for no effect and ±100 for the full control effect; potency is read from the fitted curve at half-maximal effect.

SMILES	Tau FP inhib	TexasRed fluor	Tau fibril ThT	Tau fluor cs	TRb SRC2 PPI
CC1=C(C)/C(=N\OC(=O)/C=C/c2ccccc2)C=CC1=O	u	-5%	13µM*	-21%	-2%
COc1cc(NC(=O)COCc2cc(-c3ccc4c(c3)OCO4)on2)c(OC)cc1Cl	7%	0%	-18%	-18%	1%
COc1cc(NC(=O)CN2C(=O)CN(C)C(=O)c3ccccc32)cc(OC)c1OC	2%	u	0%	-2%	-10%
COC(=O)C1(C)NC(c2ccco2)C2C(=O)N(c3ccc(F)cc3)C(=O)C21 (stereo not given)	-3%	-3%	-3%	2%	6%
Cc1cc(C)cc(OC(C)C(=O)Nc2nonc2-c2ccc(Br)cc2)c1 (stereo not given)	-2%	-1%	-17%	-10%	0%
COc1ccc2[nH]c3c(N4CCC(O)(c5cccc(C(F)(F)F)c5)CC4)ncnc3c2c1	13%	-4%	u	16µM*[quencher]	3%
CC(C)(C)OC(=O)NCc1ccc(NC(=O)c2nc[nH]c2C(=O)N[C@@H](Cc2ccccc2)C(=O)OCc2ccccc2)cc1	10µM*	-3%	5%	u	1%
Cn1cccc1/C=C1\SC(=S)N(NC(=O)c2ccccc2Cl)C1=O	5%	-1%	11µM*	-26%	3%
CCCCCCCC[Si](Cl)(Cl)Cl	x	1%[201 µM]	x	x	1%[201 µM]
CNc1ccc(/C=C/C(=O)c2ccc(C)cc2)cc1[N+](=O)[O-]	2%	9%	3.2µM*	-23%	-2%
COC(=O)c1ccccc1N=Nc1c(N)n[nH]c1N	8%	0%	u	-13%	-4%
C=CC1=C(C)C2=Cc3c(C=C)c(C)c4[n]3[Sn+2][n]3c(c(C)c(CCC(=O)O)c3=CC3=NC(=C4)C(C)=C3CCC(=O)O)=CC1=N2	18µM*	u	u	-12%	13µM*
CCC1C/C(=C\c2cccnc2)C(=O)/C(=C/c2cccnc2)C1 (stereo not given)	u	0%	10µM*	-11%	-11%
CC1(C)c2ccccc2N2CC(=O)NC21/C=C/c1ccco1 (stereo not given)	u	12%	u	u	-4%
O=C(CC1Nc2ccccc2NC1=O)Nc1cc(Cl)cc(Cl)c1 (stereo not given)	8%	-4%	u	14µM*[quencher]	1%
CCCN(C(=O)Cn1cnc2sc(C)c(S(=O)(=O)N3CCN(c4ncccn4)CC3)c2c1=O)c1cccc(C)c1	-8%	7%	11%	8%	1%
CC1=NN(C(N)=S)C(=O)C1N=Nc1ccc(O)cc1 (stereo not given)	-10%	-7%	13µM*	-17%	-5%
CCCSCCCNC(=O)c1ccc2c(c1)nc1n2CCCCC1	-1%	-1%	-6%	-1%	8%
Cc1cccnc1Nc1nc(-c2ccc(O)c(O)c2)cs1	-2%	-9%	7.9µM*	13µM*[quencher]	1%
COc1ccc(NC(=O)CC2Nc3cc(C)c(C)cc3NC2=O)c([N+](=O)[O-])c1 (stereo not given)	u	0%	11µM*	u	-7%
Cc1noc(NS(=O)(=O)c2ccc(N/C=C\C(=O)c3cccc4ccccc34)cc2)c1C	-5%	-7%	10µM*	-16%	-2%
CCCCC(=O)Nc1nc(C)c(-c2csc(Nc3cc(Cl)ccc3OC)n2)s1	-4%	13%	u	u	-13%
COc1ccc([C@H]2Oc3cc(O)cc(O)c3C(=O)C2[C@@H]2C(=O)c3c(O)cc(O)cc3O[C@@H]2c2ccc(OC)cc2)cc1 (stereo not given in full)	18µM*	-22%	u	-29%	u
O=Cc1cc(N=Nc2ccccc2Cl)ccc1O	u	-15%	13µM*	u	8%
O=C(O)CCCCCN1C(=O)/C(=C\c2cn(-c3ccccc3)nc2-c2cccs2)SC1=S	8%	-4%	14µM*	-16%	2%
SMILES	Tau FP inhib	TexasRed fluor	Tau fibril ThT	Tau fluor cs	TRb SRC2 PPI
CC(C)=NNc1cc([N+](=O)[O-])cc2c1C(=O)N(C)S2=O (stereo not given)	-16%	1%	u	2%	-4%
COCCNC(=O)/C(C#N)=C/c1ccc(N2CCOCC2)o1	-1%	1%	u	-12%	0%
COc1cccc(NC(=O)CN(CCc2ccccc2)S(=O)(=O)c2ccc(Cl)cc2)c1	u	-18%	2%	u	6%
COc1cc(NC(=O)c2ccco2)c(OC)cc1NC(=O)Nc1ccc(Cl)cc1	12%	-5%	u	8.9µM*[quencher]	3%
CCOC(=O)N1CCC(NC(=O)C2CCN(C(=O)N3CC(C)Oc4ccc(C)cc43)CC2)CC1 (stereo not given)	7%	3%	1%	4%	-14%
NC(=O)CSc1cn(CCNC(=O)c2cccs2)c2ccccc12	-8%	-5%	-17%	-9%	-4%
NS(=O)(=O)c1ccc(Nc2nc(-c3ccc(O)cc3)cs2)cc1	20%	u	13µM*	u	12%
COc1ccc(NC(=O)CNc2cccc(C#N)c2)cc1Cl	-7%	-3%	-13%	u	1%
Cc1ccc2c(c1)/C(=C/c1ccco1)C(=O)N2	3%	-1%	11µM*	-21%	-1%
Cc1nnc(C)n1/N=C/c1cc(Br)cc(Br)c1O	-12%	-7%	11µM*	-11%	4%
COc1cc(/C=C2\SC(N3CCc4ccccc4C3)=NC2=O)cc(OC)c1OC	2%	u	u	-1%	-6%
O=C(Nc1nnc(S(=O)(=O)Nc2ccccc2)s1)c1ccccc1Cl	-2%	-1%	u	-20%	-3%
CCCNC(=O)OC[C@@H]1O[C@H](CCO/N=C\C[C@H]2C=C[C@H](OC(C)=O)[C@@H](COC(C)=O)O2)C=C[C@@H]1Oc1ccc(OC)cc1	-1%[11.6 µM]	0%[11.2 µM]	-12%[11.5 µM]	-12%[11.6 µM]	0%[11.2 µM]
Cc1cc(O)c2c(c1)C(=O)c1cccc(O)c1C2=O	-1%	0%	u	-10%	-9%
CC(C)N1CCC(N2CCN(C3CCCC3)CC2CCO)CC1 (stereo not given)	8%	-1%	-1%	5%	3%
CC(C)(C)C1CCc2c(sc(NC(=O)C3c4ccccc4Oc4ccccc43)c2C(N)=O)C1 (stereo not given)	u	-1%	7%	-11%	0%
Cc1cccc(CNc2cc(-c3ccoc3)ncn2)c1	u	3%	18µM*	-29%	-4%
CCOc1ccc(NC(=S)NNC(=S)Nc2cccc(C(F)(F)F)c2)cc1	u	-4%	32µM*	28µM*[quencher]	2%
CC1(C)CC(=O)C(C=NC2CCCCC2)=C(O)C1	2%	0%	7%	9%	4%
Cc1ccc(N=Nc2[nH]c3ccccc3c2O)cc1	-11%	-5%	7%	2%	-5%
Cc1nnc(N2CCCC(C(=O)Nc3cccc(C(F)(F)F)c3)C2)c2nn(-c3ccccc3)c(C)c12 (stereo not given)	-9%	1%	-12%	-23%	0%
Cc1nc(Nc2ccccc2)sc1-c1ccccc1	12%	-2%	u	7.9µM*[quencher]	6%
